# High-throughput results from PubChem.
# The sample as a whole holds a higher share of hits than the screen did.
# CHX counter: counter-screen hit for Shiga toxin inhibitors, cycloheximide; cell reporter, cycloheximide protein synthesis inhibition counterscreen; max response, %; 300,000 compounds, 12% hits; in the data active = max response mostly above about 13%, no sharp cut-off; inactive = mostly below about 14%; note: read at 38.3 µM for the half of the compounds with a filed dose
# LmPK inh: LmPK (Leishmania mexicana) enzyme inhibition; Q27686; purified LmPK, Kinase-Glo ATP luminescence, 1 h; Potency, µM (highest dose often 57.5 µM), actives largely listed as inhibitors; 290,000 compounds, 0.37% hits
#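 Purified LmPK (0.1 nM) with 0.5 mM PEP and 0.1 mM ADP in imidazole buffer pH 7.2 with MgCl2/KCl, 1 h at room temperature. ATP formed was read by luciferase luminescence and normalized to no-enzyme and uninhibited controls.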
# RE007 growth inh: less growth of the S. pombe RE007 Vpr strain. S. pombe RE007 Vpr strain, BacTiter-Glo ATP luminescence, 24 h. Potency, µM (top dose mostly 92.2 µM), most hits filed as inhibitors. 360,000 compounds, 0.21% hits; active = well fitted falling curve with a large enough effect; inconclusive = small, poorly fitted or top-dose-only effect; inactive = no such curve, though single readings can be large or run the other way; note: nearly all actives have a fitted effect of over 50% in size
#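 Fission yeast RE007 carrying one integrated HIV-1 vpr copy, seeded at OD 0.01 in PMG+AL medium with 23 nL pinned compound. Grown 24 h at 30 degrees; viability read by BacTiter-Glo luminescence after 5 min.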
# Shiga toxin inh: blocks Shiga toxin action in Vero cells. Vero cells, Shiga toxin protein synthesis inhibition reporter. inhibition, % at 38.7 µM. 290,000 compounds, 9.2% hits; in the data active = inhibition mostly above about 28%, no sharp cut-off; inactive = mostly below about 43%
# Tb PYK inh: inhibitors of Trypanosoma brucei pyruvate kinase. Q57TT1. TbPYK enzyme, Kinase-Glo Plus ATP luminescence, 45 min. Potency, µM (doses to about 76.8 µM), actives largely listed as inhibitors. 410,000 compounds, 0.12% hits; note: nearly all actives have a fitted effect of over 50% in size
#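 Luminescent Kinase-Glo Plus end-point after 45 min room-temperature reaction of T. brucei pyruvate kinase started with 130 uM ADP (final). Buffer TEA 50 mM pH 7.2 with KCl, MgCl2, BSA, Tween-20; titration-based qHTS with fitted concentration-effect curves.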
# Giardia FBPA inh: Giardia lamblia aldolase inhibition; A8B2U2; purified Giardia FBPA; Potency, µM (series often up to 59.6 µM), actives largely listed as inhibitors; 290,000 compounds, 0.71% hits; note: nearly all actives have a fitted effect of over 55% in size
# Target sequence (A8B2U2 whole entry, looked up): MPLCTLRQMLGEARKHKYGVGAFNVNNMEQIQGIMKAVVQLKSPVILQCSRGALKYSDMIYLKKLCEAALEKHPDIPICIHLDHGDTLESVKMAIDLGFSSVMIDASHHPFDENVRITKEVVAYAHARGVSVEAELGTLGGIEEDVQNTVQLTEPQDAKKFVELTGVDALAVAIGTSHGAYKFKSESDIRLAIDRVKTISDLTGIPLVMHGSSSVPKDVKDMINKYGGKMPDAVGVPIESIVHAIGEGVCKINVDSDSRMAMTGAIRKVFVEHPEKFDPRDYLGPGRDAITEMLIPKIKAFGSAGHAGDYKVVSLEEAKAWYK
#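 40 nM FBPA preincubated 10 min at RT with compound (up to 57.5 uM final), then substrate plus GAPDH/TPI/NAD/arsenate coupling and diaphorase/resazurin added. Fluorescence read after 20 min at RT, 525/598 nm.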
# A number is an active result; . = inactive; ? = inconclusive; / = no result given; [ ] = another dose, or the depositor's remark. Unless noted, calls come from the whole dose curve; as a rule, active = well fitted curve in the direction sought with a large enough effect; inconclusive = small, poorly fitted or top-dose-only effect, or another doubt; inactive = no such curve, though single readings can be large; an effect the other way counts as inactive or inconclusive.
SMILES,CHX counter,LmPK inh,RE007 growth inh,Shiga toxin inh,Tb PYK inh,Giardia FBPA inh
CCN(CC)c1ccc(N2C(=O)/C(=C\c3cccs3)SC2=S)cc1,.,.,.,.,.,.
COc1ccc(C2N(c3ccccc3)CCN2c2ccccc2)cc1O,26,.,.,59,.,.
COc1cccc(/C=N/NC(=O)c2cccc(N3CCCC3=O)c2)c1,33,.,.,107,.,.
O=C(Nc1ccccc1)Nc1ccc2ocnc2c1,42,.,.,67,.,.
Cc1cccc(NC(=O)Nc2cc(C)cc(C)n2)c1,65,.,.,148,.,.
COc1ccccc1NC(=O)CN1CCN(C(=O)C2CCCO2)CC1 (stereo not drawn),.,.,.,.,.,.
Oc1ccccc1-c1nnc(COc2ccccc2)o1,26.7,.,.,.,.,.
COC(=O)C1=C(C(=O)OC)C(C(=O)OC)C(C(=O)OC)C(C(=O)OC)(C(=O)OC)C(C(=O)OC)=C1C(=O)OC (stereo not drawn),/,/,.,/,?,/
CN(C)CCC(=O)c1ccc2c(c1)OCO2,24,.,11µM,.,.,.
O=C(Nc1nc(-c2nc3ccccc3s2)cs1)C1CC1,63,.,.,85,.,.
COc1ccc(C2C(C(N)=O)=C(C)Nc3ncnn32)cc1 (stereo not drawn),22,.,.,.,.,.
CCOC(=O)c1cc2c(C)n(-c3ccc(OCC)cc3)c(C)c2ccc1=O,16,.,.,.,.,.
COc1ccc(-c2noc(CSCC(=O)Nc3cc(OC)c(OC)c(OC)c3)n2)cc1OC,/,/,/,/,.,/
COc1ccccc1C(=O)NC(=O)COC(=O)c1cccc(NC(C)=O)c1,28,.,.,.,.,/
O=C(CNC(=O)c1ccccc1)NCC(=O)OCC(=O)c1ccc(F)cc1,.,.,.,.,.,.
O=C(O)/C=C\C(=O)Nc1cccc(C(=O)Nc2cccc(O)c2)c1,28,.,.,77,.,.
Cc1ccc(NC2=CC(=O)CC(C)(C)C2)c(N)c1,60,.,.,128,.,.
CCCC(=O)OCC(=O)Nc1ccc2c(c1)OCO2,15.2,.,.,.,.,.
COc1c(C)cc(C(=O)C2CCCN(C(=O)c3ccc4[nH]ccc4c3)C2)cc1C (stereo not drawn),.,.,.,.,.,.
CCCCOCCCNC(=O)C[C@@H]1C[C@@]2(C(=O)OC)CCCCC=C2N(Cc2ccccc2)C1=O,/,/,.,/,.,/
CC(C)(C)NC(=O)C(c1ccc(F)cc1)N(C(=O)CCC(=O)Nc1ccccn1)C1CCCC1 (stereo not drawn),.,.,.,.,.,.
Cc1ccc(C(=O)NC(=C(Cl)Cl)S(=O)(=O)c2ccc(C)cc2)cc1,.,.,.,.,.,.
O=C(Nc1nc2c(s1)CCCC2)c1ccc(Br)s1,42,.,.,111,.,.
O=C(Nc1ccc(-c2nc3ccccc3s2)cc1)C1=COCCO1,39.5,.,.,55.5,.,.
CCCCCCCOC(=O)C[N+](C)(C)CCOC1CC2CCC1(C)C2(C)C (stereo not drawn),.,.,.,.,.,.
SMILES,CHX counter,LmPK inh,RE007 growth inh,Shiga toxin inh,Tb PYK inh,Giardia FBPA inh
COc1ccccc1CCCNC(=O)C1CCC(=O)N(Cc2ccccc2F)C1 (stereo not drawn),40.7,.,.,99.6,.,.
CC(=O)c1sc(NCCOc2ccc(C)cc2)nc1C,28,.,.,60,.,.
Cc1ccc(CNC(C)c2ccccc2)cc1 (stereo not drawn),.,.,.,.,.,.
C(=C\c1ccc(/C=C/c2ccccc2)nn1)/c1ccccc1,.,.,/,.,/,.
CN(Cc1nccn1C)C(=O)c1cc(COc2cccc(C(F)(F)F)c2)on1,36.9,.,.,41.7,.,/
Nc1ccccc1C(=O)Nc1nccs1,45,.,.,62,.,.
Cc1ccc(C2=NCN(c3ccc(C(=O)O)cc3)C(=S)N2)cc1,39.1,.,/,.,/,.
O=C(CN1C(=O)COc2ccc(S(=O)(=O)N3CCCCCC3)cc21)Nc1cccc(Cl)c1,/,/,/,/,.,/
CC(=O)c1sc(NC(=O)CCS(=O)(=O)c2ccc(F)cc2)nc1C,/,/,.,/,.,/
Cc1ccc(Nc2nc(Cl)nc(NC(C)(C)C)n2)cc1,54,.,.,60,.,.
COc1cc(C)ccc1OCc1cc(C(=O)N2CCC(c3ccc(F)cc3)C2)no1 (stereo not drawn),58,.,.,113,.,/
Cc1cc(C)cc(-n2nnc3ccccc3c2=O)c1,/,/,.,/,.,/
O=C(CCl)c1ccc2c(c1)CCN2C(=O)C1CCCCC1,.,.,11µM,.,.,.
NC(N)=NCCCCCCCCCCN=C(N)N,/,/,/,/,/,.
O=[N+]([O-])c1ccc(OCCN2CCNCC2)cc1,.,.,.,.,.,?
CCCCN(CCO)c1ncnc2sc(-c3ccccc3)cc12,.,.,.,.,.,.
COC(=O)c1sc2nc(C)nc(SCC(=O)C(C)(C)C)c2c1C,38,.,.,.,.,.
COc1ccc(-c2cc(C(=O)N3CCCCCC3)no2)cc1OC,30,.,.,52,.,.
CCOC(=S)NC(=O)c1sc2ccccc2c1Cl,32,.,?,.,.,?
CCN(CC)CC(=O)Nc1c(C)cccc1C,.,.,.[18.4 µM],.,.,.
Nn1c(SCC(=O)Nc2ccc(F)cc2F)nnc1C1CCCCC1,42,.,.,55,.,.
Cc1ccc(NC(=O)c2cnccn2)c(Br)c1,25.9,.,.,/,.,.
Cc1cc(C)cc(C(=O)Nc2nnc(SCC(=O)N3CCCc4ccccc43)s2)c1,.,.,.,.,.,.
COc1ccc(OCc2cc(C(=O)NC(C)Cc3ccccn3)no2)c(Cl)c1 (stereo not drawn),35,.,.,37,.,/
CCOc1ccc(CC(=O)Nc2c(C(=O)c3ccc(F)cc3)oc3ccc(Cl)cc23)cc1OCC,/,/,/,/,.,/
SMILES,CHX counter,LmPK inh,RE007 growth inh,Shiga toxin inh,Tb PYK inh,Giardia FBPA inh
CC1(C)CC(=O)C(N=Nc2cccc([N+](=O)[O-])c2)=C(O)C1,45,.,.,63,.,.
O=C(Nc1cccc(-n2cnnn2)c1)c1ccc(OC(F)(F)F)cc1,.,.,.,.,.,.
CCc1ccc(NC(=O)NCc2ccc3c(c2)OCO3)cc1,.,.,.,.,.,.
Cc1ccc(CC(=O)Nc2cccc(C)n2)cc1,33,.,.,69,.,.
CC(C)NC(=O)c1ccc(COc2ccc(C(C)(C)C)cc2)o1,95,.,.,160,.,.
Cc1cc(C(=O)N/N=C/c2ccccn2)n[nH]1,17.7,.,.,.,.,?
CCCn1c(NC(=O)c2ccc([N+](=O)[O-])o2)nc2ccccc21,/,/,.,/,.,/
Fc1ccc(-c2csc(/C=C/c3ccc4c(c3)OCO4)n2)cc1,20.5,.,.,38.6,.,.
